The text below walks through data of PubChem BioAssay (NCATS).

SMILES strings stand for the structures. Values joined by “and” are separate entries in the source; they are usually repeats but may differ in a detail not shown here. Equal values may be shown once. Values without a mark were called inactive. Inconclusive results are not listed. Active and inactive are the calls of the source. Unless noted, calls follow the shape of the dose curve; as a rule, active = well fitted curve in the direction sought with a large enough effect; inconclusive = small, poorly fitted or top-dose-only effect, or another doubt; inactive = no such curve, though single readings can be large; an effect the other way counts as inactive or inconclusive.

The nature of experiment [1]: Cell Viability - HepG2 (AID 433; calls by dose curve;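 also: potency is read from the fitted curve at half-maximal effect; cells exposed to compound for 40 hours; potency for ATP loss meaning cytotoxicity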). Particulars: qHTS. Put shortly:
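HepG2 hepatocellular carcinoma cells (1500/well) were treated with compounds for 40 h at 37 °C in complete medium; intracellular ATP was read by CellTiter-Glo luminescence. Data were normalized to DMSO and 100 uM tamoxifen, and AC50 came from Hill fits.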

The nature of experiment [2]: Cell Viability - SH-SY5Y (AID 544).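 Also: cells exposed to compound for 40 hours; nearly all actives have a fitted effect of over 55% in size.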 Also: potency is read from the fitted curve at half-maximal effect. Particulars: SH-SY5Y neuroblastoma cell viability; viability change, negative = cytotoxic: at 92.2 µM (top of the series). Put shortly: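 Luminescent ATP read-out (CellTiter-Glo) measures loss of viable SH-SY5Y neuroblastoma cells after 40 hr compound exposure at 37 °C. AC50 values derive from standard Hill modelling of qHTS concentration-response data.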

Experiment [3] in a line: Cell Viability - Mesenchymal (AID 546).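 Also: cells exposed to compound for 40 hours before reading.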 The settings on record: mesenchymal cells viability, qHTS; series mostly up to 91.7 µM. Put shortly:
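Normal human renal glomerulus-derived kidney mesenchymal cells, 1000 per well in complete medium, were treated with compounds for 40 hr at 37 °C. Viability was read as intracellular ATP by CellTiter-Glo luminescence; AC50 values came from Hill-equation fits of qHTS concentration-response data.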
In general terms: In qHTS, concentration-response curves come from the screen itself.

The nature of experiment [4]: Cellular Toxicity (caspase-3) HepG2 (AID 654).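 Also: cells exposed to compound for 16 hours before reading.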 Particulars: HepG2 caspase-3 activation, luminescence, 0% = DMSO only, 100% = tamoxifen; series mostly up to 92.2 µM. Put shortly: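 Cells plated 5 hr at 37 °C, compound added, incubated 16 hr at 37 °C. Caspase-Glo 3/7 reagent followed, 20 min at room temperature, then luminescence read. Activation scored as signal increase; AC50 from Hill fit.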

Experiment [5] in a line: Cellular Toxicity (caspase-3) HUV-EC-C (AID 656). The settings on record: HUV-EC-C cells, caspase-3 activation (apoptosis), vehicle = 0, 100 µM tamoxifen = 100%; series mostly up to 92.2 µM. In outline:
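HUV-EC-C endothelial cells, 1000/well, were pre-incubated 5 hr at 37°C, then exposed to compounds for 16 hr at 37°C. Caspase-Glo 3/7 luminescence was read after 20 min at room temperature. AC50 came from Hill fits, normalized to DMSO and 100 uM tamoxifen.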

Experiment [6] can be described thus: Cellular Toxicity (caspase-3) Mesangial (AID 660).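 Also: combined caspase 3 and 7 activity read by Caspase-Glo luminescence; cells exposed to compound for 16 h before the caspase read.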 The settings on record: mesangial cells, normalized: DMSO 0%, 100 µM tamoxifen 100%; series mostly up to 91.7 µM. Put shortly: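 Mesangial cells, 1000/well, 5 h settle at 37 °C; compound 16 h, 37 °C; Caspase-Glo 3/7 reagent 20 min RT; luminescence. Norm.: DMSO = 0%, tamoxifen 100 uM = 100%. AC50, Hill fit.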

A short description of experiment [7]: Cellular Toxicity (caspase-3) SK-N-SH (AID 661).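 Also: 0% = DMSO basal and 100% = 10 µM staurosporine.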 The settings on record: SK-N-SH caspase-3 activation, qHTS; series mostly up to 91.7 µM. In outline:
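Human neuroblastoma SK-N-SH, 1500 cells/well, 5 hr pre-incubation, then compound 16 hr, 37 °C. Caspase-Glo 3/7 reagent, 1 hr RT, luminescence. Norm. to DMSO/10 uM staurosporine; Hill-fit AC50.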

A short description of experiment [8]: Cellular Toxicity (caspase-3) Hek293 (AID 664).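 Also: cells exposed to compound for 16 h at 37 °C before readout.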 Particulars: HEK293 caspase-3 activation, DMSO = 0%, 100 µM tamoxifen = 100%; at 92.2 µM (top of the series). In outline:
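Cells plated, 5 hr at 37 °C; compounds added; 16 hr at 37 °C; Caspase-Glo 3/7 reagent, 20 min RT; luminescence read. Activation expressed relative to DMSO and 100 uM tamoxifen, AC50 by Hill model.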

A short description of experiment [9]: Cellular Toxicity (caspase-3) NIH 3T3 (AID 666).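 Also: caspase signal read after 16 h compound exposure; 0% = DMSO basal and 100% = 100 µM tamoxifen stimulation.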 Particulars: NIH 3T3 caspase-3 activation, apoptosis/toxicity; series mostly up to 92.2 µM. Put shortly: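 Luminescence from aminoluciferin released by caspase-3/7 cleavage of a peptide substrate served as read-out. Mouse fibroblast NIH 3T3 cells were exposed to compounds over a concentration range for 16 hours, and AC50 values came from standard Hill modelling.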

The nature of experiment [10]: Cell Viability - LYMP2-023 (AID 975).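 Also: cellular ATP measured by luciferase luminescence as viability proxy; cells exposed to compound for 24 hours at 37 °C; plate controls were DMSO only for no effect and 92 µM tetraoctylammonium bromide control for full effect; nearly all actives have a fitted effect of over 55% in size.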 The settings on record: LYMP2-023 lymphoblastoid cell viability; series mostly up to 92.2 µM. In outline:
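2500 cells/well, 5 hr 37 C; cpd 24 hr 37 C; CellTiter-Glo, 30 min RT; luminescence. qHTS conc-response, Hill fit -> AC50. Pos ctrl tetraoctylammonium bromide.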

Experiment [11] in a line: Cell Viability - LYMP2-014 (AID 983).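 Also: cells exposed to compound for 24 h at 37 °C; plate controls were DMSO only for no effect and 92 µM tetraoctylammonium bromide for full effect; nearly all actives have a fitted effect of over 50% in size.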 Particulars: LYMP2-014 lymphoblastoid cells, viability qHTS; series mostly up to 92.2 µM. Put shortly:
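Luminescent ATP signal (CellTiter-Glo, 30 min at room temperature) serves as the viability read-out after 24 hr compound exposure at 37 C. Cells were seeded at 2500 per well and settled 5 hr beforehand.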

Experiment [12] is described as follows: Cell Viability - LYMP2-026 (AID 989).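 Also: cells exposed to compound for 24 h at 37 °C; % is scaled to controls: 0 for no effect and ±100 for the full control effect; nearly all actives have a fitted effect of over 50% in size.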 Particulars: LYMP2-026 lymphoblastoid cell viability, qHTS; series mostly up to 92.2 µM. Put shortly: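 Luminescent ATP signal (CellTiter-Glo, 30 min room temperature) measures viable lymphoblastoid cells after 24 hr compound treatment at 37 C. Decreased ATP reflects acute toxicity; AC50 values come from Hill-equation modeling.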

Experiment [13] deals with Peroxisome proliferator-activated receptor delta (Homo sapiens) (UniProt Q03181). The experiment in a line: qHTS assay for small molecule agonists of peroxisome proliferator-activated receptor delta signaling (AID 588534; calls by dose curve;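 also: 0% = DMSO basal wells and 100% = positive control agonist at 10 µM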). The settings on record: HEK293T PPARdelta-UAS-bla, beta-lactamase ratio, 18 h; series mostly up to 76.7 µM. In outline:
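Fluorescence from CCF4 substrate cleavage by beta-lactamase reporter, read 2 hrs at RT, measured agonist activity. Compounds were tested with 18 hrs exposure at 37 C. Concentration-response data fitted to Hill equation.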

Experiment [14] deals with Vitamin D3 receptor (Homo sapiens) (UniProt P11473). The experiment in a line: qHTS assay for small molecule antagonists of vitamin D receptor signaling (AID 588541; calls by dose curve;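 also: receptor activated by calcitriol during compound treatment; % is scaled to controls: 0 for no effect and ±100 for the full control effect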). The settings on record: HEK293T VDR-UAS-bla, beta-lactamase ratio, antagonist mode; series mostly up to 76.7 µM. Put shortly: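 VDR-UAS-bla HEK293T cells (2000/well, 2% charcoal-stripped FBS) were treated with titrated compounds plus 1-alpha,25-dihydroxyvitamin D3 (50 nM or 3 nM final) for 16 h at 37 C. CCF4 beta-lactamase fluorescence was read; Hill fits gave IC50.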
Sequence of Vitamin D3 receptor (Homo sapiens) (P11473 whole entry, looked up): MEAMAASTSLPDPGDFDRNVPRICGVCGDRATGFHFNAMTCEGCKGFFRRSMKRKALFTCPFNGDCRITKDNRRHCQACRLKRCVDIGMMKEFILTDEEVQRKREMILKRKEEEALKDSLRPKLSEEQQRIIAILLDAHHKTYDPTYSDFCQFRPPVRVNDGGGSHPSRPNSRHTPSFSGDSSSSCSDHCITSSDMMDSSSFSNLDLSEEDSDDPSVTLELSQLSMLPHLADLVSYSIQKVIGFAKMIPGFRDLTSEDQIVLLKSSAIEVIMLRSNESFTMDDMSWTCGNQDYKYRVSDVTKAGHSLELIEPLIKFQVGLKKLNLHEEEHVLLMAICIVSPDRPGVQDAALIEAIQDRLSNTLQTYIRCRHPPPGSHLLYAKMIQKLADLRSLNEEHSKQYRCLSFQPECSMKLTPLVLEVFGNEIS

Experiment [15] shares this target. Kind of experiment: qHTS assay for small molecule agonists of vitamin D receptor signaling (AID 588543; calls by dose curve;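 also: 0% = DMSO basal and 100% = reference agonist control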). The settings on record: HEK293T VDR-UAS-bla, beta-lactamase ratio, 16 h; series mostly up to 76.8 µM. In outline:
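GeneBLAzer VDR-UAS-bla HEK293T cells in 2% charcoal-stripped FBS medium were dosed with compound titrations for 16 h at 37 °C; CCF4 β-lactamase readout (405 nm ex, 460/530 nm em). EC50 and efficacy from Hill fits, normalized to 50 nM calcitriol (100%) and DMSO (0%).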

The target in experiment [16] is Voltage-gated inwardly rectifying potassium channel KCNH2 (Homo sapiens) (UniProt Q12809). Kind of experiment: qHTS Assay for Small Molecule Inhibitors of the Human hERG Channel Activity (AID 588834).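 Also: top concentration of the series differs between compounds; % is scaled to controls: 0 for no effect and ±100 for the full control effect; lower thallium flux fluorescence means stronger hERG block; nearly all actives have a fitted effect of over 50% in size.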 Particulars: U2OS BacMam hERG, FluxOR thallium flux fluorescence; series mostly up to 92.2 µM. Put shortly: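 U2OS cells transduced with hERG via BacMam (MOI ~100), plated 2000/well, loaded with FluxOR thallium dye, compound ~10 min, then stimulation buffer; fluorescence decrease read kinetically; AC50 from Hill fits.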
Sequence of Voltage-gated inwardly rectifying potassium channel KCNH2 (Homo sapiens) (Q12809 whole entry, looked up): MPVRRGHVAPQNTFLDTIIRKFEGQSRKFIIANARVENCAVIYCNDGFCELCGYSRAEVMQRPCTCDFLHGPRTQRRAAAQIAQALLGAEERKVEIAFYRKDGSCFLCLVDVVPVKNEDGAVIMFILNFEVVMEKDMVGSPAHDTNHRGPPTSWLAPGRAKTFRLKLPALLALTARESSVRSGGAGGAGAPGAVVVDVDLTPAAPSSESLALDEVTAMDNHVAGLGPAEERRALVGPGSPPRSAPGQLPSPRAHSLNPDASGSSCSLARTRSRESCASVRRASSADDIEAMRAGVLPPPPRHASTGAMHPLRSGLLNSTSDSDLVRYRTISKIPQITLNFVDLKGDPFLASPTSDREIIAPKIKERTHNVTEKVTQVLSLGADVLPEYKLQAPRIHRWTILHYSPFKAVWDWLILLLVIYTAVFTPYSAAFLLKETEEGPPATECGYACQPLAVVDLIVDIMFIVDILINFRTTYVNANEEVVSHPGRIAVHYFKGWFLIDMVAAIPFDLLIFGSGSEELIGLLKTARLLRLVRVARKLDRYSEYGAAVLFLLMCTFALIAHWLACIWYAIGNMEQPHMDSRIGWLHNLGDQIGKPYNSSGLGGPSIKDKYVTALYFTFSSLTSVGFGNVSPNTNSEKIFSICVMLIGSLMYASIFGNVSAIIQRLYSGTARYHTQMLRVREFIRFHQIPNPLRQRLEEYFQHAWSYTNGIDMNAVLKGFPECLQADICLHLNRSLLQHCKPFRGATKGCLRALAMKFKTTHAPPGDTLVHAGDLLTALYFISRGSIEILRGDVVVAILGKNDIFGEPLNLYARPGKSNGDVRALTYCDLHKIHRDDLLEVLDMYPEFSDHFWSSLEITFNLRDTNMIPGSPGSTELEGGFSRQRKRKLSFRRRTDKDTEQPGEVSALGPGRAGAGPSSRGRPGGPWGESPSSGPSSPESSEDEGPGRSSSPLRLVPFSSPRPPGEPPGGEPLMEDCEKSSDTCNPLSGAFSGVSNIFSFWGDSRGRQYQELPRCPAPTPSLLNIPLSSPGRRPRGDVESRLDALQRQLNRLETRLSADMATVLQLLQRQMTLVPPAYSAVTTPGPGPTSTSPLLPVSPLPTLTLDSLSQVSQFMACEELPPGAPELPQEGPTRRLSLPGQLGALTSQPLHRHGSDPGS

A short description of experiment [17]: qHTS assay for small molecule activators of the p53 signaling pathway (AID 651743; active = well fitted activation curve with a large enough effect in the signal ratio, not every such curve was filed as active; the % refers to the signal ratio; also: potency is read from the fitted curve at half-maximal effect; as to activation: % of control where 0% means no effect). The settings on record: HCT-116 p53RE-bla, beta-lactamase FRET ratio, 16 h; activation: active compounds read high. In outline:
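Cell-based beta-lactamase reporter (p53 response elements, HCT-116 background). After a 5-hour preincubation, cells received compound for 16 hours at 37 C; substrate development ran 2 hours at room temperature.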

Experiment [18] can be described thus: qHTS assay for small molecule disruptors of the mitochondrial membrane potential - 1 hr assay (AID 651754; calls by dose curve; also: nearly all actives have a fitted effect of over 35% in size; also: potency is read from the fitted curve at half-maximal effect). Particulars: series mostly up to 92.2 µM. Put shortly: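 HepG2, 2,000 cells/well, overnight attachment; cpd or DMSO 1 hr, 37C/5% CO2; Mito-MPS dye 30 min, 37C; fluorescence monomer (490/535) and aggregate (540/590).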
Experiment [19] has as its target Nuclear receptor ROR-gamma (Homo sapiens) (UniProt P51449). The experiment in a line: qHTS assay for small molecule antagonists of the retinoid-related orphan receptor gamma (ROR-gamma) signaling pathway (AID 651802).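 Also: CHO cells with doxycycline-induced ROR-gamma expression; luciferase reporter luminescence driven by ROR response element; % is scaled to controls: 0 for no effect and ±100 for the full control effect; nearly all actives have a fitted effect of over 60% in size.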 Particulars: ROR-gamma antagonist cell reporter assay; series mostly up to 92.2 µM. Put shortly: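 CHO, TET-inducible ROR + RORE-LUC reporter, 1536-well qHTS. Compound pinned, doxycycline added, 16hr 37C/5% CO2. ONE-Glo, 30 min RT, luminescence; signal drop scored as antagonism.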

Experiment [20] in a line: qHTS assay for small molecule agonists of the antioxidant response element (ARE) signaling pathway measured by Nrf2-dependant transcriptional activity - cell viability counter screen (AID 720653; active = well fitted curve in the direction sought with a large enough effect in the repeat runs; an effect the other way counts as inactive or inconclusive; also: % is scaled to controls: 0 for no effect and ±100 for the full control effect). The settings on record: ARE-bla HepG2 viability, CellTiter-Glo ATP luminescence, 16 h; active compounds read low. In outline: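 ARE-bla HepG2 cells (2,000/well) rested 5 hrs at 37C/5% CO2, then exposed to compounds in DMSO for 16 hrs. Viability was read in the same wells as intracellular ATP by luminescence, 30 min at room temperature after reagent addition.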

Sequence of Peroxisome proliferator-activated receptor delta (Homo sapiens) (Q03181 whole entry, looked up): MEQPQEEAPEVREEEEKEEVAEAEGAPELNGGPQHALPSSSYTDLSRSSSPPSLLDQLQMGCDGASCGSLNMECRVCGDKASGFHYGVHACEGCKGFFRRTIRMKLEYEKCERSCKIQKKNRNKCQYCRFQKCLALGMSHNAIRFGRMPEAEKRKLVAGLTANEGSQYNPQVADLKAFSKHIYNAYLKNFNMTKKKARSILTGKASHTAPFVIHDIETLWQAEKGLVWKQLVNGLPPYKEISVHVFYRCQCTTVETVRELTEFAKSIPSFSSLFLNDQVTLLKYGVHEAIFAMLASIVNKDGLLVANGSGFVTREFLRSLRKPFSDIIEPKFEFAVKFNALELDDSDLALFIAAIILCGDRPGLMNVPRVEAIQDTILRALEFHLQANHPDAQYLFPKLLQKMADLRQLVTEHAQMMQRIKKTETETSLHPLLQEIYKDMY
Sequence of Nuclear receptor ROR-gamma (Homo sapiens) (P51449 whole entry, looked up): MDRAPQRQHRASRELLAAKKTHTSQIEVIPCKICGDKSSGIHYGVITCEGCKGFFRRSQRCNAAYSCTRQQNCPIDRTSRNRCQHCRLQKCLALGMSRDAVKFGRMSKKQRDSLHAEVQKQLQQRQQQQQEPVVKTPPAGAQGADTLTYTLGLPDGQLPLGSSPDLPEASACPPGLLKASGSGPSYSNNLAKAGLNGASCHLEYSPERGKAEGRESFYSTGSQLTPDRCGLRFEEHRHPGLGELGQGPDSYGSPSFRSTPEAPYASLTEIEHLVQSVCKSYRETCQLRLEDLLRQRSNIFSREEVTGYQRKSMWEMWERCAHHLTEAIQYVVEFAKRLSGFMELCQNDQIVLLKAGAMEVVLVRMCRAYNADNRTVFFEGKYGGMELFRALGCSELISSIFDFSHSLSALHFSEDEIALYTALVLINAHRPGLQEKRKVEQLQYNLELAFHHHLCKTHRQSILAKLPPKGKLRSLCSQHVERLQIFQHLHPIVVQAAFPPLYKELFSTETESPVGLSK

Turning to `CCBr`, the Potency in experiment [1] is greater than 92 µM. The Potency entry in [2], in experiment [3], in experiment [7], in experiment [9], in experiment [10] and in experiment [11] was “inactive” each time. Moreover, the Potency entry in experiment [12], in experiment [16], in experiment [18] and in [19] was “inactive” each time. The result in [4], in [5], in [6], in experiment [13], in experiment [14] and in [15] was inactive. Moreover, in experiment [8], the caspase-3 activation is 2.63%. Moreover, the activation in experiment [17] was 1.32%. In addition, in experiment [20], the max response is -4.15%.

As for `Nc1ccc2ccccc2c1`, in experiment [1], the Potency was greater than 92 µM. Besides, the Potency result in experiment [2], in [10], in experiment [11], in experiment [12], in experiment [18] and in [19] was “inactive” throughout. The call in [4], in experiment [5], in experiment [6], in [14] and in experiment [15] was inactive. For the same molecule, the caspase-3 activation in [8] is 2.15%. Besides, the activation in experiment [17] is 0.265%. For the same molecule, the max response in experiment [20] is -2.01%.

As for `OCCOCCO`, the Potency in experiment [1] is greater than 92 µM. The Potency entry in [2], in experiment [3], in experiment [7], in experiment [9], in experiment [10] and in experiment [12] was “inactive” throughout. In addition, the Potency entry in experiment [16], in experiment [18] and in experiment [19] was “inactive” each time. In addition, the outcome in [4], in experiment [5], in experiment [6], in experiment [13], in [14] and in [15] was inactive. In [8], the caspase-3 activation was 3.16%.

Consider `CCOS(C)(=O)=O`, for which the Potency in [1] is greater than 92 µM. Moreover, the Potency result in experiment [2], in experiment [3], in experiment [7], in experiment [9], in experiment [11] and in experiment [12] was “inactive” in each case. For the same molecule, the Potency result in [16], in experiment [18] and in [19] was “inactive” throughout. Besides, the result in experiment [4], in [5], in experiment [13], in [14] and in [15] was inactive. Also, the caspase-3 activation in [8] was -3.11%. In addition, the activation in [17] is -2.6%. Further, the max response in experiment [20] is -5.61%.

For `COC(=O)Nc1nc2ccccc2[nH]1`, the Potency in [1] is greater than 92 µM; in [2], 7.94 µM (active); in experiment [17], 10 µM (active) and 12.6 µM (active). In addition, the Potency result in [3], in experiment [7], in [9], in [16], in [18] and in experiment [19] was “inactive” in each case. The outcome in experiment [4], in [5], in experiment [6], in experiment [13], in experiment [14] and in experiment [15] was inactive. The caspase-3 activation in experiment [8] is -4.59%. Further, the max response in experiment [20] was 0.0482% and -1.74%.

For `COc1cc(-c2ccc(N)c(OC)c2)ccc1N`, the Potency in [1] is greater than 92 µM; in [18], 37.6 µM (active). The Potency result in experiment [2], in [3], in experiment [7], in [9], in experiment [10] and in experiment [11] was “inactive” in each case. Further, the Potency entry in experiment [12], in experiment [16] and in [19] was “inactive” throughout. Further, the outcome in experiment [4], in experiment [5], in experiment [13], in experiment [14] and in [15] was inactive. In addition, the activation in experiment [17] was 0.265% and -0.413% and 0.709%. For the same molecule, in [20], the max response was 19% and 0.28% and -8.23%.

For the molecule `O=C(O)c1cccc(Cl)c1`, the Potency in experiment [1] is greater than 92 µM. The Potency entry in [2], in experiment [3], in experiment [7], in [9], in experiment [10] and in [11] was “inactive” in each case. The Potency entry in experiment [12], in [16] and in experiment [18] was “inactive” throughout. Also, the result in experiment [4], in experiment [5], in [6], in experiment [13], in experiment [14] and in experiment [15] was inactive. Besides, the caspase-3 activation in experiment [8] was -0.358%. In addition, in [20], the max response is -8.47%.
